Screens as filed in PubChem.
PABP1 MLLE inh: blocks PAM2 peptide binding to the PABP1 MLLE domain | P11940 | GST-MLLE / FITC-PAM2 fluorescence polarization | inhibition, % at 20 µM | 360,000 tested, 0.36% active; in the data active = inhibition above about 35%, passing the limit was not always enough;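 note: plate controls were DMSO wells with GST-MLLE for no effect and wells lacking GST-MLLE protein for full effect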
Target sequence (P11940 whole entry, looked up, the tested form may be a part): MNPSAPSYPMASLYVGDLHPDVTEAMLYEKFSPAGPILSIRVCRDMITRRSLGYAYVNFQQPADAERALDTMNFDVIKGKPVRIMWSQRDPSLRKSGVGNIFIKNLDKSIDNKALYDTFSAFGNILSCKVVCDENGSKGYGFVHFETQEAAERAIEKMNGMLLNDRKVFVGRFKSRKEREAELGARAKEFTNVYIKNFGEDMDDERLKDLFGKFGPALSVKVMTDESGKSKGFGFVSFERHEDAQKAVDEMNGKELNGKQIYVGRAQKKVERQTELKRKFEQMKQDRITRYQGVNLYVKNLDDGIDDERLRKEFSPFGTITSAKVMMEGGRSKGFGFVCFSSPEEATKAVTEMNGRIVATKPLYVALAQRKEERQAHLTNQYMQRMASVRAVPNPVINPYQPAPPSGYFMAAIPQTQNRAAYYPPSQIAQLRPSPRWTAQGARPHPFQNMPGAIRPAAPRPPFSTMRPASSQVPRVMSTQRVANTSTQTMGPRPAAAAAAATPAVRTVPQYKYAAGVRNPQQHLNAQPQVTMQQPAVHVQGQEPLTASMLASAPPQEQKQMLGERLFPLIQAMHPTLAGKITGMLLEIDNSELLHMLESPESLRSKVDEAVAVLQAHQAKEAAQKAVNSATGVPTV
CendR NRP1 mod: modulators of CendR peptide binding to human neuropilin-1; FAM-RPARPAR peptide binding to NRP-1, fluorescence polarization; inhibition, % at 25 µM; 360,000 tested, 0.85% active; AID 602438;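 active = inhibition or corrected inhibition above about 18%, plus a signal ratio from 0.5 to 1.5, limit read from the data, passing the limit was not always enough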
PABP polyA inh: blocks human PABP binding to poly(A) RNA; P11940; fluorescence polarization; inhibition, % at 35 µM; 290,000 tested, 1% active; AID 2014;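 note: calls also rest on retests at 20 µM and on dose response follow-up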
eIF4H FP inh: inhibitors of RNA binding by human eIF4H; Q15056; eIF4H fluorescence polarization binding assay; inhibition, % at 35 µM; 290,000 tested, 0.94% active; AID 2012;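 note: calls also rest on retests at 20 µM and on dose response follow-up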
The depositor's hits bear a star; ? = inconclusive; / = no result given; + = active, no number. Rows were chosen to be rich in hits. Some 2.1% of all compounds tested hit in one or more screens of this group. Unless noted, the rule behind the calls is not given here.

SMILES	PABP1 MLLE inh	CendR NRP1 mod	PABP polyA inh	eIF4H FP inh
COc1ccc(-c2cn3cccnc3n2)cc1NC(=O)c1cc(OC)c(OC)c(OC)c1	6	6	77*	+
O=C(CC1SC2=NCCN2C1=O)Nc1ccccc1 (stereo unspecified)	-8	4	0	2
CC(=O)c1ccc2c(c1)C1C=CCC1C(c1cc3c(cc1Br)OCO3)N2 (stereo unspecified)	0	-10	/	/
FC(F)(F)c1ccccc1Cc1c(-c2ccc(Cl)cc2)nc2ccc(Br)cn12	-8	-8	/	/
O=C(c1ccccc1)C1CCN(C(=O)C2CCC(=O)N(Cc3cccc(F)c3)C2)CC1 (stereo unspecified)	2	5	1	-2
CCN1C(=O)c2ccccc2S(=O)c2ccc(C(=O)NCc3ccc(OC)cc3)cc21 (stereo unspecified)	-9	5	-2	-5
O=C(NNC(=O)c1cc(S(=O)(=O)N2CCOCC2)c(Cl)cc1Cl)c1ccccc1F	-9	17*	/	/
O=C(NCc1ccco1)C(c1ccco1)N(C(=O)Cn1nnc2ccccc21)c1ccc2c(c1)CCC2 (stereo unspecified)	-1	19*	/	/
CCC(C(=O)NC1CCCC1)n1c(C2CC2)nc2ccccc21 (stereo unspecified)	/	3	/	/
COc1ccc(-c2csc(Nc3cccnc3)n2)cc1	7	25*	3	1
COc1ccc(N(C(=O)c2snc(C(N)=O)c2N)C(C(=O)NCC2CCCO2)c2ccc(C)o2)cc1OC (stereo unspecified)	4	-4	-6	8
O=C(CC1C(=O)NCCN1Cc1cccc(C(F)(F)F)c1)NCCc1cnccn1 (stereo unspecified)	11	21*	16	34
CCCSc1nc(C)cc(C)c1S(C)(=O)=O	-4	11	78*	4.7*
CCN(CCO)c1ncnc2c1sc1nc(C(C)C)c3c(c12)CC(C)(C)OC3	14	1	0	9
Cc1noc(/C=C/N(C)C)c1S(=O)(=O)N1CCCC(C(=O)Nc2ccccc2F)C1 (stereo unspecified)	-13	10	-4	-7
Cc1ccc(-n2c(C(C)n3nc(C)c([N+](=O)[O-])c3C)n[nH]c2=S)cc1 (stereo unspecified)	-23	-3	52	+
Clc1ccc(-c2nnc3sc(-c4ccc(Br)o4)nn23)cc1	102	92	-3	-1
COc1ccccc1NC(=O)N1CCc2[nH]c3ccc(F)cc3c2C1	29	9	86*	102*
CN1C(=O)SC(Nc2ccccc2C(=O)O)C1=O (stereo unspecified)	38*	5	20	3
COC(=O)C1=CN(c2ccc(N3CCOCC3)cc2)C(N)=C(C#N)C1c1ccc(-c2ccccc2)cc1 (stereo unspecified)	/	8	/	/
CC(CC(=O)NC1CCCC1)c1ccccc1 (stereo unspecified)	2	3	50*	-6
Cc1cc(C)c(S(=O)(=O)c2cccc(Cl)c2)c(Cl)n1	5	33*	8	2
C=CCOc1c(CNc2ncn[nH]2)cccc1OCC	-3	28*	11	-3
C#CCNC(=O)C1=C[C@@H](C2CCCCC2)C[C@@H](OCc2ccc(CO)cc2)O1	5	28*	1	-8
COc1ccc(S(=O)(=O)N2CCCCC2c2cc(C(=O)Nc3ccc(OC)cc3C)no2)cc1 (stereo unspecified)	6	45*	/	/
SMILES	PABP1 MLLE inh	CendR NRP1 mod	PABP polyA inh	eIF4H FP inh
CC1CCC(NCCNC(=O)c2ccco2)CC1 (stereo unspecified)	-4	4	17	17
O=C(COC(=O)c1ccccc1SCC(=O)N1CCCC1)Nc1ccccc1C(F)(F)F	18	32*	5	-9
COC(=O)c1ccccc1NC(=O)CSc1nc(N)cc(=O)[nH]1	19	-15	59	90*
COc1ccccc1C(=O)N/C(=C/c1ccco1)C(=O)Nc1cccc(C(=O)O)c1	-21	-68	49*	67*
O=c1c2ccccc2sn1-c1cccc(Cl)c1	22	-3	/	/
FC(F)(F)c1ccc(C2Nc3cccc4cccc(c34)N2)cc1	-4	-3	7	67
COc1ccc(CC(=O)N2CCN(c3ccc(F)cc3)CC2)cc1	2	-22	10	7
COc1ccc(NC(=O)c2cc(C3CCCCN3S(=O)(=O)c3ccc(C#N)cc3)on2)c(C)c1 (stereo unspecified)	1	0	/	/
Cc1ccc(NC(=S)NC(=O)C2CCC2)cc1C	21	-17	-8	-9
Cc1ccc(CN2CCN(Cc3cc(=O)c4ccccc4[nH]3)CC2CCO)o1 (stereo unspecified)	11	-18	25	58*
Fc1ccc(-n2nnc(-c3cccnc3)n2)cc1	9	27*	1	-8
Cc1nnc(SCC(=O)NC(=O)NCc2ccco2)s1	11	6	-1	-3
C#CCOCCOCCOCCNc1nc(N2CCN(C(=O)CCCCCCCCCCNC(=O)[C@H](CO)n3cc(CCCSC)nn3)CC2)nc(N2CCN(C(=O)CCCCCCCCCCNC(=O)[C@H](CCCN=C(N)N)n3cc(C[C@@H](C)CC)nn3)CC2)n1	3	25*	/	/
O=C(Nc1cccc(Br)c1)c1cc(S(=O)(=O)N2CCOCC2)cs1	-9	3	-16	0
CC1(C)CC(=O)c2cc(C(=O)NC3CCSC3=O)c(=O)n(-c3ccccc3)c2C1 (stereo unspecified)	1	4	-1	1
Cc1ccc2c(c1C)NC(C(=O)O)C1CC=CC21 (stereo unspecified)	-1	-12	72*	94*
Cc1cc(C(=O)CSc2nnc(-c3ccco3)o2)c(C)n1Cc1ccco1	-44	-17	36*	65*
COC(=O)CCC(=O)OC1(C)C(=O)C=C2C=C(C3CC3)N(CCN3CCOCC3)C=C2C1=O (stereo unspecified)	16	16	36	68
Cc1cc(C(=O)O)ccc1-n1c(C)cc(/C=C(/C#N)C(=O)Nc2ccccc2)c1C	4	1	57*	63*
C[C@H]1CNC(=O)c2c(C(=O)NC3CCN(C(=O)OC(C)(C)C)CC3)ncn21	1	7	/	/
CCC(=O)CN(Cc1cc(OC)ccc1OC)S(=O)(=O)c1ccccc1Br	1	11	/	/
CCOc1ccc(-n2cc(-c3ccccc3)c3c(=O)[nH]cnc32)cc1	1	-1	8	1
COc1ccc(C2(C(=O)NC3CCCCC3)CCOCC2)cc1OC	-14	24*	-1	-1
O=C(NCCc1ccccc1)Nc1nnc([C@@H]2C[C@H](O)[C@@H](CO)O2)s1	4	-5	/	/
CCOc1ccc(NC(=O)CN2C(=O)C3CC=CCC3C2=O)cc1 (stereo unspecified)	-5	11	4	-2
CCOc1ccc2[nH]c(O)c(NC(C)=O)c2c1	7	28*	5	1
C(=C\c1ccco1)/C1=NN(c2ccccc2)C(c2ccco2)C1 (stereo unspecified)	-73	-149	-6	71*
Cc1ccoc1C(=O)NCc1occc1C(=O)O	19	-12	48	74*
COc1ccc(S(=O)(=O)N2CCN=C2SCc2cccc(F)c2)cc1	3	15	-3	-10
